Test [1] has as its target Thyroid hormone receptor beta (Homo sapiens) (UniProt P10828). The test is described as follows: qHTS assay for small molecule agonists of thyroid hormone receptor beta signaling (AID 588545; calls by dose curve;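 note: 0% = DMSO only and 100% = 10 nM T3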). In outline:
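Stimulation of a TR-driven beta-lactamase reporter was quantified in GripTite HEK 293 cells. Compound series ran for 18 hrs; curves were normalized to T3 and DMSO controls and fitted to yield EC50.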

Test [2] can be described thus: qHTS assay for small molecule antagonists of retinoid X receptor alpha signaling (AID 588546; active = well fitted inhibition curve with a large enough effect in the signal ratio, with a control signal flat, not every such curve was filed as active; the % refers to the signal ratio;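 note: cells stimulated with 9-cis-retinoic acid as agonist; % is set by controls: 0 for no effect and ±100 for the full control effect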). The conditions noted are these: HEK293T RXRa-UAS-bla, beta-lactamase ratio, antagonist mode; measured here: W530 green channel, cytotoxicity proxy. A digest of the protocol:
(§1)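 Beta-lactamase reporter inhibition, read as CCF4 fluorescence ratio (ex 405, em 460/530 nm) after 2 h at RT. HEK293T UAS-bla cells, 2500/well, were stimulated with 9-cis-RA at 500 or 100 nM final alongside test compound for 18 h at 37 C.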
On the technique in general: qHTS replaces the single test concentration by a dilution series.

The target of test [3] is Retinoic acid receptor RXR-alpha (Homo sapiens) (UniProt P19793). The test is described as above. The settings on record: HEK293T RXRa-UAS-bla, beta-lactamase ratio, antagonist mode. In outline: as §1
Retinoic acid receptor RXR-alpha (Homo sapiens), sequence (P19793 whole entry, looked up): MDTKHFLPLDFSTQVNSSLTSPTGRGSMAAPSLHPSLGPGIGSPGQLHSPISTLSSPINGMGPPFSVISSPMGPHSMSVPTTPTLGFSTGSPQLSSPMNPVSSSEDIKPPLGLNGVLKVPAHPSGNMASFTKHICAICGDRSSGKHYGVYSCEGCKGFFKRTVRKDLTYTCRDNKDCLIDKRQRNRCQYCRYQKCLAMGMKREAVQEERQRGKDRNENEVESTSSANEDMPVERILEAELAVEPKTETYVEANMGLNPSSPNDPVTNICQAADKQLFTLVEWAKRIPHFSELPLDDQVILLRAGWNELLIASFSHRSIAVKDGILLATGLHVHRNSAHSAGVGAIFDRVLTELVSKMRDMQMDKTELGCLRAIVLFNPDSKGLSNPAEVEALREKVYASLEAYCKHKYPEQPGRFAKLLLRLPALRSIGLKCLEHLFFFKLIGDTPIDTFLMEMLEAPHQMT
In test [4] the target is Thyroid hormone receptor beta (Homo sapiens) (UniProt P10828). The test can be described thus: qHTS assay for small molecule antagonists of thyroid hormone receptor beta signaling (AID 588547; active = well fitted inhibition curve with a large enough effect in the signal ratio, with a control signal flat, not every such curve was filed as active; the % refers to the signal ratio;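 note: cells stimulated with 0.4 nM T3 agonist during compound exposure; series mostly up to about 77 µM; % is set by controls: 0 for no effect and ±100 for the full control effect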). The settings on record: TR-UAS-bla HEK293, beta-lactamase ratio, antagonist mode, 18 h. In outline:
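TR-UAS-bla GripTite HEK293 cells in 2% charcoal/dextran FBS medium were preincubated 4 h at 37 C, given compound (0.59 nM to 92 uM) plus 0.4 nM T3 (final) for 18 h, then CCF4 for 2 h at RT; Hill fit gave IC50.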

Test [5] addresses Voltage-gated inwardly rectifying potassium channel KCNH2 (Homo sapiens) (UniProt Q12809). The test can be described thus: qHTS Assay for Small Molecule Inhibitors of the Human hERG Channel Activity (AID 588834).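 Note: top concentration of the series differs between compounds; % is set by controls: 0 for no effect and ±100 for the full control effect; lower thallium flux fluorescence means stronger hERG block; nearly all actives have a fitted effect of over 50% in size.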 In outline:
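hERG-BacMam U2OS, 2000 cells/well; 0.7X FluxOR loading 1 hr RT dark; cpd ~10 min 37 °C; stim buffer; FDSS fluorescence 2 min @ 1 s; AC50 Hill fit.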

Test [6] is described as follows: qHTS assay for small molecule agonists of the antioxidant response element (ARE) signaling pathway (AID 651741; active = well fitted activation curve with a large enough effect in the signal ratio; the % refers to the signal ratio; note: % of control where 0% means no effect). In outline:
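Compounds in DMSO are pinned onto HepG2 ARE-bla cells (2,000/well) that were preincubated 5 h; plates stay 16 h at 37 C, then beta-lactamase activity is detected with LiveBLAzer B/G substrate by fluorescence.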

Test [7] in a line: qHTS assay for small molecule activators of the p53 signaling pathway (AID 651743; active = well fitted activation curve with a large enough effect in the signal ratio, not every such curve was filed as active; the % refers to the signal ratio; note: series mostly up to about 92 µM; % of control where 0% means no effect). The settings on record: HCT-116 p53RE-bla, beta-lactamase FRET ratio, 16 h; activation: stronger effect = higher value. A digest of the protocol: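 Cell-based beta-lactamase reporter (p53 response elements, HCT-116 background). After a 5-hour preincubation, cells received compound for 16 hours at 37 C; substrate development ran 2 hours at room temperature.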

A short description of test [8]: qHTS assay for small molecule activators of the nuclear factor-kappa B (NF-kB) signaling pathway (AID 651749; active = well fitted activation curve with a large enough effect in the signal ratio; the % refers to the signal ratio; note: series mostly up to about 77 µM; % of control where 0% means no effect). The settings on record: NF-kB-bla ME-180 cells, beta-lactamase FRET ratio, 16 h; stronger effect = higher value. A digest of the protocol: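 Screening used 2,000 ME-180 reporter cells per well exposed to pinned compound (23 nL) or DMSO; after 16 hr at 37C, beta-lactamase expression under NF-kB control was assessed through FRET.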

The nature of test [9]: qHTS assay for small molecule disruptors of the mitochondrial membrane potential - 1 hr assay (AID 651754; calls by dose curve; note: % is set by controls: 0 for no effect and ±100 for the full control effect; nearly all actives have a fitted effect of over 35% in size). A digest of the protocol: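 HepG2, 2,000 cells/well, overnight attachment; cpd or DMSO 1 hr, 37C/5% CO2; Mito-MPS dye 30 min, 37C; fluorescence monomer (490/535) and aggregate (540/590).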
Test [10] can be described thus: qHTS assay for small molecule disruptors of the mitochondrial membrane potential - 5 hr assay (AID 651755; calls by dose curve; note: % is set by controls: 0 for no effect and ±100 for the full control effect; nearly all actives have a fitted effect of over 40% in size). A digest of the protocol:
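HepG2 cells, attached overnight at 37C, were exposed to compound or DMSO for 5 hr at 37C, 5% CO2. Mito-MPS dye was then added for 30 min, and fluorescence read at 490/535 nm (monomers) and 540/590 nm (aggregates).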

Test [11] has as its target Tumor necrosis factor (Homo sapiens) (UniProt P01375). The test is described as follows: qHTS assay to identify small molecules that stimulate Tumor Necrosis Factor-alpha (TNF-alpha) secretion (AID 651757; active = well fitted curve in the direction sought with a large enough effect in the signal ratio; the % refers to the signal ratio; note: 0% is about no effect). A digest of the protocol: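 Read-out is HTRF, a TR-FRET sandwich of cryptate- and XL665-labeled anti-TNF-alpha antibodies detecting cytokine secreted by THP-1 cells. Cells had been incubated with test compounds at 37 C for 17 hrs beforehand.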

The nature of test [12]: qHTS assay to identify small molecules that stimulate interleukin-8 (IL-8) secretion (AID 651758; active = well fitted activation curve with a large enough effect in the signal ratio; the % refers to the signal ratio; note: 0% is about no effect). In outline: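 THP-1, 2000 cells/well; cpd 16 h, 37 C; add cryptate + XL665 anti-IL-8 Abs; RT 1-3 h; TR-FRET read.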
Test [13] in a line: qHTS assay for environmental chemicals that activate the Aryl hydrocarbon Receptor (AhR) signaling pathway (AID 651777). Note: % of control where 0% means no effect; nearly all actives have a fitted effect of over 15% in size. The conditions noted are these: 1A2-DRE human hepatoma cells, luciferase, 24 h; activation: stronger effect = higher value. A digest of the protocol:
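Luminescence (One-Glo, 30 min, room temperature) reports AhR-driven luciferase in stably transfected human hepatoma cells bearing DRE and CYP1A2 promoter. Cells (1,200/well) were treated with compound for 24 hr at 37 C in qHTS format.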

For test [14], the target named is Peroxisome proliferator-activated receptor alpha (Homo sapiens) (UniProt Q07869). The test is described as follows: qHTS assay for small molecule agonists of the peroxisome proliferator-activated receptor alpha (PPARalpha) signaling pathway (AID 651778). Note: % of control where 0% means no effect. The settings on record: PathHunter PPARalpha complementation, chemiluminescence, 6 h; max response: stronger effect = higher value. A digest of the protocol:
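Cells plated at 2,000/well and held overnight at 37 C, 5% CO2, then compound added by pin tool for 6 hr; after PathHunter detection reagent and 60 min at room temperature, chemiluminescence from enzyme complementation was read.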

Test [15] can be described thus: qHTS assay for small molecule agonists of the antioxidant response element (ARE) signaling pathway measured by Nrf2-dependant transcriptional activity (AID 720636; active = well fitted curve in the direction sought with a large enough effect in the repeat runs; an effect the other way counts as inactive or inconclusive; note: % of control where 0% means no effect). In outline: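 Nrf2-dependent transcription read as ONE-Glo luciferase signal from ARE-luc HepG2 reporter cells after 16 hr compound treatment at 37 C, 5% CO2, in assay medium with 1% dialyzed FBS.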
A short description of test [16]: qHTS assay for small molecule antagonists of the retinoid-related orphan receptor gamma (ROR-gamma) signaling pathway - cell viability counter screen (AID 720652; active = well fitted curve in the direction sought with a large enough effect in the repeat runs; an effect the other way counts as inactive or inconclusive;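 note: series mostly up to about 92 µM; compound exposure lasted 16 hr before ATP read; % is set by controls: 0 for no effect and ±100 for the full control effect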). In outline: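 Luminescence from CellTiter-Glo after 30 min at room temperature reported cellular ATP as the cytotoxicity measure. Cells were the CHO reporter line with doxycycline-induced ROR-gamma expression, exposed to compound for 16 hr at 37 C.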

Test [17] can be described thus: qHTS assay for small molecule agonists of the antioxidant response element (ARE) signaling pathway measured by Nrf2-dependant transcriptional activity - cell viability counter screen (AID 720653; active = well fitted curve in the direction sought with a large enough effect in the repeat runs; an effect the other way counts as inactive or inconclusive; note: % is set by controls: 0 for no effect and ±100 for the full control effect). The settings on record: ARE-bla HepG2 viability, CellTiter-Glo ATP luminescence, 16 h; max response: stronger effect = lower value. A digest of the protocol:
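ARE-bla HepG2 cells (2,000/well) rested 5 hrs at 37C/5% CO2, then exposed to compounds in DMSO for 16 hrs. Viability was read in the same wells as intracellular ATP by luminescence, 30 min at room temperature after reagent addition.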

Test [18] is described as follows: qHTS assay for cell viability of HEK293 cells (AID 743288). Note: % is set by controls: 0 for no effect and ±100 for the full control effect; nearly all actives have a fitted effect of over 50% in size. The conditions noted are these: ATP luminescence (CellTiter-Glo), 18 h; max response: stronger effect = lower value. In outline: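 HEK293 parental, 2,000 cells/well; ≥5 h pre-incubation 37 C; pintool compound addition; 18 h, 37 C; CellTiter-Glo 30 min RT; luminescence read.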
The nature of test [19]: qHTS assay for cell viability of the p53RE-bla HCT-116 cell line (AID 743292). Note: % is set by controls: 0 for no effect and ±100 for the full control effect; nearly all actives have a fitted effect of over 55% in size. In outline: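 ATP-based luminescent viability (CellTiter-Glo, 30 min RT) after 16 h compound treatment at 37 C of p53RE-bla HCT-116 cells, seeded at 4,000 cells/well and rested 5 h before dosing.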
The target in test [20] is Nuclear receptor subfamily 1 group I member 2 (Rattus norvegicus) (UniProt Q9R1A7). The test can be described thus: qHTS assay for small molecule activators of the rat pregnane X receptor (rPXR) signaling pathway (AID 651751; call rule not given here; note: 0% is about no effect). The settings on record: rPXR reporter cells, luciferase (One-Glo), 24 h.
Nuclear receptor subfamily 1 group I member 2 (Rattus norvegicus), sequence (Q9R1A7 whole entry, looked up): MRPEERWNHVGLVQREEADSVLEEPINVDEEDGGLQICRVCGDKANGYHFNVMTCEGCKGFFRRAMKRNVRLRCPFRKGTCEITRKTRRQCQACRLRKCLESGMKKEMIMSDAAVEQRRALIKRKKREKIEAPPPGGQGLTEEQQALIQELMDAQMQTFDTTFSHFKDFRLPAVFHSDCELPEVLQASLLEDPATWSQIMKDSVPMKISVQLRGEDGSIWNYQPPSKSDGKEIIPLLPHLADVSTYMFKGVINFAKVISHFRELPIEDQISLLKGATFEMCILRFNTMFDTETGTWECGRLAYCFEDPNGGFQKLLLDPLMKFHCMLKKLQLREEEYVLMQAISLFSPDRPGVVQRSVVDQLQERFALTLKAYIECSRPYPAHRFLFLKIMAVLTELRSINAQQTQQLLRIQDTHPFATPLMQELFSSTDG
Test [21] is described as follows: qHTS assay for small molecule activators of the human pregnane X receptor (PXR) signaling pathway (AID 720659; call rule not given here; note: 0% is about no effect).

“And” between values parts separate entries of the source, which are not always exact repeats. Identical values can stand only once. Records with an inconclusive call do not appear. The source made the active and inactive calls. Unless noted, calls come from the whole dose curve; as a rule, active = well fitted curve in the direction sought with a large enough effect; inconclusive = small, poorly fitted or top-dose-only effect, or another doubt; inactive = no such curve, though single readings can be large; an effect the other way counts as inactive or inconclusive.

Thyroid hormone receptor beta (Homo sapiens), sequence (P10828 whole entry, looked up): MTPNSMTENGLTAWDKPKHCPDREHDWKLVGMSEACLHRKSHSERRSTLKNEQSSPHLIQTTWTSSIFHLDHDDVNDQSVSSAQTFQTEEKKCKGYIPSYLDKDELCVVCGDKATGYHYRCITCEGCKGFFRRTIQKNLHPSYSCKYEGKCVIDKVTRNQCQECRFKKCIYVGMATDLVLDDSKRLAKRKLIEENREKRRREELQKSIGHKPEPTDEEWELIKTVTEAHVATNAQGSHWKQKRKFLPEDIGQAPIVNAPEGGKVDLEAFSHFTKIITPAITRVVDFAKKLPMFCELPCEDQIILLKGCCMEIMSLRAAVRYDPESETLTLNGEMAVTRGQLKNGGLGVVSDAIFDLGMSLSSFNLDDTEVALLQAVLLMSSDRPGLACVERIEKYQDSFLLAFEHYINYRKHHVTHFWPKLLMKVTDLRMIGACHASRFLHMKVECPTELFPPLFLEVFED
Peroxisome proliferator-activated receptor alpha (Homo sapiens), sequence (Q07869 whole entry, looked up): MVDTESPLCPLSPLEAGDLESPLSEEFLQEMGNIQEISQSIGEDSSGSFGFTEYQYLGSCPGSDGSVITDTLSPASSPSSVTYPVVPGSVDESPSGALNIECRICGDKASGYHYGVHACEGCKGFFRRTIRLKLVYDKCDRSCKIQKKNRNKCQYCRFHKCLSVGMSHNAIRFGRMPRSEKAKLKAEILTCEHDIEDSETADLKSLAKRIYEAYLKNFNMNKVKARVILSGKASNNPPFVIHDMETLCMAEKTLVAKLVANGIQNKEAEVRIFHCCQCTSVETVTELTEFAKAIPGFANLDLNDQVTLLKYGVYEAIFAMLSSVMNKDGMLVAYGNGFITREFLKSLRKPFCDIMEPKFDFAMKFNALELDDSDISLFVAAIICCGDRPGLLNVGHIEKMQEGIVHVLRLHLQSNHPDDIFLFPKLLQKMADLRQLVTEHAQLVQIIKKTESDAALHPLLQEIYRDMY
Voltage-gated inwardly rectifying potassium channel KCNH2 (Homo sapiens), sequence (Q12809 whole entry, looked up): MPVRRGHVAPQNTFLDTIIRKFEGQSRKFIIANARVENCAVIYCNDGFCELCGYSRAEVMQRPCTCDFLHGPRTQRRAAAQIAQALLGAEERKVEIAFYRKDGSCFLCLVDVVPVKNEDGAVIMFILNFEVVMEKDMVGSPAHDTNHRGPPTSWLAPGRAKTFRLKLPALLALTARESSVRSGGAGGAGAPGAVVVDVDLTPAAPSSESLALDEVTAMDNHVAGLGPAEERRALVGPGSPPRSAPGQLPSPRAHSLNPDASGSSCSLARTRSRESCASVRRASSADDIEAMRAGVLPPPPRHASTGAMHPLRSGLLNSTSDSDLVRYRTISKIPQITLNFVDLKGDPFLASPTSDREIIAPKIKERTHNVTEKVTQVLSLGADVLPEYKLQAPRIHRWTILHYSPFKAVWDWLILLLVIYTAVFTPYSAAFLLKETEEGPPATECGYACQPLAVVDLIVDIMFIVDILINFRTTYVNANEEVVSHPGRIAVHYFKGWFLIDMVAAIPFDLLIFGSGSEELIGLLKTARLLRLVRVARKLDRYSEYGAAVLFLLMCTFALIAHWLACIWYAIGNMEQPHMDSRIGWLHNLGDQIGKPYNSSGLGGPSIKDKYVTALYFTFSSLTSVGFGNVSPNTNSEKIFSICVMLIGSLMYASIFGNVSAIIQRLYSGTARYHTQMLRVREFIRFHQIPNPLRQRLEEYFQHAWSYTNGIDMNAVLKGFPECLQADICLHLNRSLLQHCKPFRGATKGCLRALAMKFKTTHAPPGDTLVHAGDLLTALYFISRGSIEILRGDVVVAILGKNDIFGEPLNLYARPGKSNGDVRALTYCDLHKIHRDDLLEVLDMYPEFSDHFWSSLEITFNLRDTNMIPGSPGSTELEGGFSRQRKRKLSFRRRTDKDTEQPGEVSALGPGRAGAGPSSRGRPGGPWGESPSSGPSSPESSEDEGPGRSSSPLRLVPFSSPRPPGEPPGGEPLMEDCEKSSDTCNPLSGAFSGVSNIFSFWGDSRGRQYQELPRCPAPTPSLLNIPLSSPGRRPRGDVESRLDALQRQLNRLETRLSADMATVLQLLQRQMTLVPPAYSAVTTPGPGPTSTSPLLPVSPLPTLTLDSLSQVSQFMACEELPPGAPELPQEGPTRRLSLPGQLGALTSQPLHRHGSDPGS
Tumor necrosis factor (Homo sapiens), sequence (P01375 whole entry, looked up): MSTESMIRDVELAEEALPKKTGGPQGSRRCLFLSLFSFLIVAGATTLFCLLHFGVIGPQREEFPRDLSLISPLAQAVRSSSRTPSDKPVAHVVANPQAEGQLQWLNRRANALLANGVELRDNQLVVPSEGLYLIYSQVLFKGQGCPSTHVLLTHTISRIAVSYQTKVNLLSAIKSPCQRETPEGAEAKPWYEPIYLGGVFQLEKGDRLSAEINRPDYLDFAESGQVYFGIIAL

For the compound `CC(CCC(=O)O)(c1ccc(O)cc1)c1ccc(O)cc1`, the Potency entry in [1], in test [5], in [6], in test [9], in test [10] and in [11] was “inactive” in each case. Further, the Potency result in [12], in test [15], in test [16] and in test [19] was “inactive” throughout. For the same compound, the max response in [2] was 0.685% and -9.17%; in test [3], 11.2% (inactive) and 0.834% (inactive); in [14] it was -9.77% (inactive) and -1.13% (inactive); in test [17], -5.33% (inactive) and -3.83% (inactive); in test [18] it was -3.82% (inactive) and -8.09% (inactive); in test [20], -1.81% (inactive) and -3.54% (inactive). Also, the activity change % (negative = inhibition) in test [4] is -0.624% (inactive). The activation was -5.03% (inactive) and -5.24% (inactive) in [7]; 0.0681% (inactive) and 0.181% (inactive) in [8]; 2.27% (inactive) and -1.21% (inactive) in test [13]. Also, in test [21], the compound was called inactive.

The record behind these values is PubChem BioAssay (NCATS).
